Bioassay records as filed in PubChem.
FBPA Giardia inh: Giardia lamblia aldolase inhibition. A8B2U2. purified Giardia FBPA. Potency, µM (highest dose often 59.6 µM), without a hit: at the highest dose activity, negative = inhibition, usual class: inhibitors. actives 0.71% (n = 290,000); also: nearly all actives have a fitted effect of over 55% in size
Target sequence (A8B2U2 whole entry, looked up): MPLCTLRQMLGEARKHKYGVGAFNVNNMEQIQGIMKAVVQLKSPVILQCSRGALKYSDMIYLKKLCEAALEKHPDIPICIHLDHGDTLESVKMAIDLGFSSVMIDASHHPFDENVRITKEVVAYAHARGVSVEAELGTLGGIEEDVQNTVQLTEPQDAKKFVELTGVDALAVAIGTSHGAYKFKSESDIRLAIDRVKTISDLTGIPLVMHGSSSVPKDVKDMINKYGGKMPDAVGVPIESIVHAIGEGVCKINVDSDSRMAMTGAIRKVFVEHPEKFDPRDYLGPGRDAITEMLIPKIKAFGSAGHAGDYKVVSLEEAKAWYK
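Giardia FBPA (40 nM reagent) was preincubated 10 min at RT with compound (up to 57.5 uM final), then substrate plus GAPDH/TPI/NAD/arsenate coupling system with diaphorase/resazurin was added; resorufin fluorescence (525/598 nm) was read after 20 min.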
Sm TGR inh: S. mansoni TGR enzyme inhibition. AID 485364. Potency, µM (series often up to 114 µM), for the others: at the top dose activity change, negative = inhibition, most hits filed as inhibitors. purified TGR, DTNB reduction, TNB absorbance 405 nm. Q962Y6. actives 3% (n = 360,000); also: nearly all actives have a fitted effect of over 60% in size
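Kinetic colorimetric format: TGR-catalysed, NADPH-driven DTNB reduction monitored via TNB absorbance. Enzyme dispensed at 20 nM; compound exposure 15 min at room temperature before reaction start.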
TbPYK inhibitor: inhibitors of Trypanosoma brucei pyruvate kinase | Q57TT1 | Potency, µM (doses to about 76.8 µM), for inactives: at the highest dose activity, negative = inhibition, most hits filed as inhibitors | actives 0.12% (n = 410,000) | TbPYK enzyme, Kinase-Glo Plus ATP luminescence, 45 min; also: nearly all actives have a fitted effect of over 50% in size
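Luminescence from Kinase-Glo Plus, added after a 45-minute room-temperature reaction, served as the end-point read-out. The enzyme and substrate were preincubated with compound before ADP (130 uM final) initiated turnover. Concentration-effect curves came from normalized qHTS data.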
RE007 growth inh: less growth of the S. pombe RE007 Vpr strain | S. pombe RE007 Vpr strain, BacTiter-Glo ATP luminescence, 24 h | Potency, µM (highest dose often 92.2 µM), without a hit: at the highest dose activity change, negative = less growth, hits mostly inhibitors | actives 0.21% (n = 360,000); active = well fitted falling curve with a large enough effect; inconclusive = small, poorly fitted or top-dose-only effect; inactive = no such curve, though single readings can be large or run the other way; also: nearly all actives have a fitted effect of over 50% in size
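Fission yeast strain RE007, carrying one chromosomally integrated HIV-1 vpr copy, was seeded at OD 0.01 in PMG+AL medium with 23 nL pinned compound. After 24 h at 30 °C and 99% humidity, viability was read by BacTiter-Glo luminescence.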
LmPK inhibitor: blocks Leishmania mexicana pyruvate kinase activity. purified LmPK, Kinase-Glo ATP luminescence, 1 h. Potency, µM (titrated, usually from 57.5 µM), for the others: at the top dose activity change, negative = inhibition, most hits filed as inhibitors. actives 0.37% (n = 290,000). AID 1721. Q27686
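ATP generated from ADP (0.1 mM) and PEP (0.5 mM) by 0.1 nM LmPK over 1 h at room temperature (pH 7.2 imidazole buffer) was detected by coupled luciferase luminescence. Values were normalized to uninhibited and no-enzyme wells.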
The depositor's hits bear a star; ? = inconclusive; . = no result shown; [ ] = another dose, or the depositor's remark. This is a sample that favours compounds with a hit; in the whole collection about 3.3% have one here. Unless noted, calls follow the shape of the dose curve; as a rule, active = well fitted curve in the direction sought with a large enough effect; inconclusive = small, poorly fitted or top-dose-only effect, or another doubt; inactive = no such curve, though single readings can be large; an effect the other way counts as inactive or inconclusive. % is scaled to controls: 0 for no effect and ±100 for the full control effect; potency is read from the fitted curve at half-maximal effect.

SMILES	FBPA Giardia inh	Sm TGR inh	TbPYK inhibitor	RE007 growth inh	LmPK inhibitor
COc1ccc(OC)c(NC(=O)c2ccccc2N(Cc2ccccc2)S(C)(=O)=O)c1	-10%	-22%	13µM*	4%	6%
CC(C)Cc1nnc(NC(=O)CSc2ccccn2)s1	-10%	11%	-7%	-6%	5%
OC(c1ccccc1)c1ccncc1 (stereo unspecified)	.	?	1%	-3%	.
CNC1=C([N+](=O)[O-])CC([N+](=O)[O-])=C(N2CCNCC2)N1C	-2%	14µM*	-7%	-22%	4%
CCOC(=O)c1cc(S(=O)(=O)Nc2ccc(OC)cc2OC)cn1C	-2%	56µM*	-1%	10%	-4%
CN(Cc1ccccc1)C(=O)[C@H]1CCC(=O)N1Cc1ccco1	1%	16µM*	-18%	-5%	6%
Cc1ccc(C)c(N2CCN(C(=O)c3ccc4c(c3)c(C)c(C)n4C)CC2)c1	-1%	-14%	-1%	-6%	-1%
Cc1c(NC(=O)/C=C/c2cn(-c3ccccc3)nc2-c2ccc(F)cc2)c(=O)n(-c2ccccc2)n1C	.	3.2µM*	?	3%	0%
CC(NC(=O)c1ccco1)C(=O)N1CC=C(c2ccccc2)CC1 (stereo unspecified)	.	.	-6%	1%	.
COc1ccc(OC)c(NC(=O)CSc2ccc(-c3ccco3)nn2)c1	.	3.5µM*	?	-8%	-3%
CCOC(=O)CCn1cnc2ccc([N+](=O)[O-])cc2c1=O	-2%	7%	-5%	0%	0%
CCCC(=O)NC(Oc1ccc(C(C)=O)cc1)C(Cl)(Cl)Cl (stereo unspecified)	3%	28µM*	0%	-15%	1%
O=C(c1ccc(F)cc1)C(CN1CCOCC1)c1ccccc1 (stereo unspecified)	-12%	-16%	-1%	?	-4%
Cc1ccccc1NC(=O)CSc1ccc(-c2ccco2)nn1	-3%	-13%	1%	-8%	5%
O=C(N/N=C/c1cccs1)C(O)c1ccccc1 (stereo unspecified)	1%	-2%	2%	3%	5%
CC(C)C1Nc2ccc(C(=O)O)cc2C2C=CCC21 (stereo unspecified)	-19%	20µM*	?	3%	1%
O=C(CSc1nnc(-c2cccnc2)n1Cc1ccco1)N1CCc2ccccc21	0%	45µM*	-15%	8%	-2%
CCCN1C(=O)/C(=C/c2ccc(C)o2)SC1=Nc1ccc(OC)cc1	-4%	40µM*	-12%	-3%	3%
COCCN(CC1CCCN(C2Cc3ccccc3C2)C1)C(=O)CSC (stereo unspecified)	-4%	32µM*	2%	2%	9%
COc1ccc(C(=O)CCN2CCN(c3ccccc3F)CC2)cc1	-11%	0.79µM*	-4%	11µM*	-1%
CCOc1ccccc1NC(=O)CCS(=O)(=O)c1ccc(OC)cc1	-6%	-23%	4%	11%	7%
COc1cccc(C2C=C(c3ccc(Br)s3)Nc3ncnn32)c1OC (stereo unspecified)	-9%	?	-24%	-6%	4%
N/C(=N\OC(=O)c1cccs1)c1cccc(Br)c1	-12%	.	-5%	-27%	16µM*
Cc1ccc(N(C(=O)c2snc(C(N)=O)c2N)C(C(=O)NC2CCCC2)c2ccco2)cc1 (stereo unspecified)	0%	40µM*	1%	5%	1%
CCOc1ccc(NC(=O)c2c(NCc3ccc(C)o3)sc3c2CCC(C)C3)cc1 (stereo unspecified)	.	25µM*	-17%	.	.
SMILES	FBPA Giardia inh	Sm TGR inh	TbPYK inhibitor	RE007 growth inh	LmPK inhibitor
CCN(C(=O)c1c(C)cc(=O)oc1C)c1ccc2c(c1)OCO2	-5%	0%	0%	7%	-3%
O=C(O)C1C2C=CC(O2)C1C(=O)NCCC1=CCCCC1 (stereo unspecified)	-3%	22µM*	2%	-1%	-3%
CCN(CC)c1nc2cc(OC)ccc2cc1C#N	-22%	35µM*	1%	.	-1%
CC(/C=C\C=C\c1ccccc1)=N\NC(=O)c1cncc(Br)c1	-9%	40µM*	1%	-24%	-4%
C#CCNC(=O)C1=C[C@H](c2ccc(Br)cc2)C[C@H](OCc2ccc(CO)cc2)O1	2%	?	1%	0%	3%
CCOc1cc(-c2cc(-c3ccc(C)o3)nc(N)c2C#N)ccc1O	-1%	-24%	7%	4%	14%
C=CCSc1nnc(NC(=O)c2cn(CC)c3nc(C)ccc3c2=O)s1	-6%	50µM*	-2%	1%	-1%
CN(C)/N=C/c1cc([N+](=O)[O-])ccc1O	-1%	-10%	3%	-18%	1%
Cc1cccc(N2CCN(S(=O)(=O)c3c(C)[nH]c(=O)[nH]c3=O)CC2)c1C	15%	6%	0%	-24%	5%
O=C(/C=C/c1ccco1)OCc1nnc(-c2ccc(Cl)cc2)o1	0%	11µM*	7%	-1%	22%
COc1ccccc1C(=O)Nc1ccc2c(c1)CC1(C(=O)N(C)C(=O)N(C)C1=O)C1CCCN21 (stereo unspecified)	.	35µM*	-29%	-4%	-10%
Cc1ccc2cc(CN(Cc3ccc4c(c3)OCO4)Cc3nnnn3Cc3ccco3)c(=O)[nH]c2c1C	-9%	?	10%	-4%	1%
Cc1ccc(/C=C2\C(=O)Nc3ccccc32)o1	-22%	25µM*	?	-28%	-17%
Cc1cccc[n+]1CCCCCCCCCC[n+]1ccccc1C	-1%	-7%[57.1 µM]	1%	-11%	-6%
CCCSc1nsc(SCCC)c1C#N	2%	-25%	5%	-11%	1%
COCCNc1nc(NCCCN(C)C)c2sccc2n1	.	.	-8%	-16%	.
CC(C)(C)OC(=O)N1CCC2(CC1)Oc1ccc(F)cc1C(=O)C21CC(c2cccnc2)=NO1 (stereo unspecified)	3%	-10%	3%	5%	0%
Cc1nc(C)c(CCNC(=O)c2ccccc2)s1	0%	-15%	-2%	?	-1%
CC(=O)N(c1ccccc1C)C1CCCC1	-1%	-1%	-1%	-14%	-8%
COc1ccc(C(=O)Sc2nncc3ccccc23)cc1	-5%	20µM*	-12%	-18%	4%
COC(=O)c1cscc1S(=O)(=O)Cc1ccccc1	-12%	10µM*	0%	6%	5%
